From the supplement of paper PMC10849652
Of roughly 8,800 targets only a part is listed; those with a hit were picked by preference. About 0.5% of all pairs of compound and target were hits.

How the values were obtained:
Assay in all cases: log2 fold change, soluble protein after heating vs DMSO (PISA); higher = thermal stabilisation; K562 lysate, 10 uM; active = over 0.2 and 3.5 SD of the protein, either way, in both replicates (recomputed)
alvocidib = compound: CN1CC[C@H](c2c(O)cc(O)c3c(=O)cc(-c4ccccc4Cl)oc23)[C@H](O)C1 [alvocidib]
How it was run: (§1)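 Soluble protein was defined as the supernatant remaining after 21,000xg for 90 min, following pooling of heated aliquots and adjustment to 0.5% NP-40 at 4°C. Before that, crude K562 extract at 1 mg/mL protein in PBS pH 7.4 with 1 mM MgCl2 was treated with 10 μM compound for 30 min and heated for 3 min across 48°C-58°C. Quantification used TMTpro 16plex LC-MS/MS with channel sums equalised, and values are log-two fold changes in thermal stability relative to solvent controls from duplicates.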

Tubastatin A = compound: CN1CCc2c(c3ccccc3n2Cc2ccc(C(=O)NO)cc2)C1 [Tubastatin A]
How it was run: as §1

[1] = compound: CNC(=O)C1=CC=CC=C1NC2=NC(=NC=C2Cl)NC3=C(C=C(C=C3)N4CCOCC4)OC
How it was run: as §1

defactinib = compound: CNC(=O)c1ccc(Nc2ncc(C(F)(F)F)c(NCc3nccnc3N(C)S(C)(=O)=O)n2)cc1 [defactinib]
How it was run: as §1

[2] = compound: CNc1nc(-c2ccc3c(N)n[nH]c3c2)cc(N2C[C@@H](C(=O)NC3CCCCC3)CC[C@H]2C)n1
How it was run: as §1

encorafenib = compound: COC(=O)N[C@@H](C)CNc1nccc(-c2cn(C(C)C)nc2-c2cc(Cl)cc(NS(C)(=O)=O)c2F)n1 [encorafenib]
How it was run: as §1

[3] = compound: COC(=O)[C@H](CCSC)NC(=O)C1=C(C=C(C=C1)NC[C@H](CS)N)C2=CC=CC=C2
How it was run: as §1

alisertib = compound: COc1cc(Nc2ncc3c(n2)-c2ccc(Cl)cc2C(c2c(F)cccc2OC)=NC3)ccc1C(=O)O [alisertib]
How it was run: as §1

[4] = compound: COc1cc2nc(-c3cc(F)ccc3O)nc(N[C@@H]3CNC[C@H]3C(C)(C)O)c2cc1OC
How it was run: as §1

gefitinib = compound: COc1cc2ncnc(Nc3ccc(F)c(Cl)c3)c2cc1OCCCN1CCOCC1 [gefitinib]
How it was run: as §1

Measured: log2 fold change

SNRNP40 (UniProt Q96DI7)
Sequence of UniProt Q96DI7 (Q96DI7 whole entry, looked up): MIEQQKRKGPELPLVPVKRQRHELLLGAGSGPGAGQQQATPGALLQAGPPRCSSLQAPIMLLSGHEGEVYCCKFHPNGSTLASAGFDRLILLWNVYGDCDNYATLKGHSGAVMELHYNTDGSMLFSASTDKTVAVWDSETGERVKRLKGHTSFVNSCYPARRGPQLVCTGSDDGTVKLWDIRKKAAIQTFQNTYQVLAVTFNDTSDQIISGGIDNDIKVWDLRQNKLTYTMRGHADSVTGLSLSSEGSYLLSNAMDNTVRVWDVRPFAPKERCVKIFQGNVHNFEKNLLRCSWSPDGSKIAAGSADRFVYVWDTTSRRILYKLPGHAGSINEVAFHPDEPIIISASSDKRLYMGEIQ
inactive: alvocidib -0.026 | Tubastatin A 0.021 | [1] -0.019 | defactinib -0.009 | [2] -0.021 | encorafenib -0.025 | [3] -0.01 | alisertib 0.016 | [4] -0.004 | gefitinib -0.01

SLC25A17 (UniProt O43808)
Sequence of UniProt O43808 (O43808 whole entry, looked up): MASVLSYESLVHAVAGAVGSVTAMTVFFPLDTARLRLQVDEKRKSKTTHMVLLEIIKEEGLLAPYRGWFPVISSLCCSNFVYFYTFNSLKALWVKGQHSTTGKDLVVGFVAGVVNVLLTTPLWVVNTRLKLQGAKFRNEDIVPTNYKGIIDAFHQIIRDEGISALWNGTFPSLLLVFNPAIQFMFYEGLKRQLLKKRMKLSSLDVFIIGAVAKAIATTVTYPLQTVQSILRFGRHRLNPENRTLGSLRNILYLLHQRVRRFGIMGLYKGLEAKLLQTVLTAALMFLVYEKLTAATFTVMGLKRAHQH
inactive: alvocidib -0.216 | Tubastatin A 0.094 | [1] 0.007 | defactinib -0.036 | [2] 0.006 | encorafenib 0.004 | [3] -0.009 | alisertib 0.019 | [4] -0.011 | gefitinib 0.026

SRP54 (UniProt P61011)
inactive: alvocidib -0.023 | Tubastatin A 0.01 | [1] -0.011 | defactinib 0.035 | [2] 0.023 | encorafenib 0.067 | [3] 0.011 | alisertib 0.055 | [4] 0.043 | gefitinib -0.025

SKA3 (UniProt Q8IX90)
inactive: alvocidib -0.035 | Tubastatin A -0.056 | [1] 0.03 | defactinib 0.035 | [2] 0.04 | encorafenib 0.023 | [3] -0.051 | alisertib 0.039 | [4] -0.012 | gefitinib 0.063

SQLE (UniProt Q14534)
inactive: alvocidib 0.003 | [1] 0.018 | defactinib -0.009 | [2] -0.022 | encorafenib 0.002 | alisertib 0.059 | [4] -0.015 | gefitinib -0.045
active: Tubastatin A 0.377 | [3] 0.437

SYPL1 (UniProt Q16563)
inactive: alvocidib -0.132 | Tubastatin A 0.057 | [1] -0.007 | defactinib -0.014 | [2] 0.029 | encorafenib 0.013 | [3] -0.022 | alisertib 0.016 | [4] 0.012 | gefitinib -0.033

SKA1 (UniProt Q96BD8)
Sequence of UniProt Q96BD8 (Q96BD8 whole entry, looked up): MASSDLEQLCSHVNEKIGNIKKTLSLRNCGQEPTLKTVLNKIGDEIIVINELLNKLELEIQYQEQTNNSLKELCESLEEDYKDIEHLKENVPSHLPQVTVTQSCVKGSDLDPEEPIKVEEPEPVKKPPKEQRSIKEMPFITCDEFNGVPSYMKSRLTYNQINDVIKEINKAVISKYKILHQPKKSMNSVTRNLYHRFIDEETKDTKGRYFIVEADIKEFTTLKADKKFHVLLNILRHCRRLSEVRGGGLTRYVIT
inactive: alvocidib -0.046 | Tubastatin A -0.064 | [1] 0.001 | defactinib 0.015 | [2] -0.008 | encorafenib 0.129 | [3] -0.055 | alisertib -0.017 | [4] 0.017 | gefitinib -0.006

TARBP2 (UniProt Q15633)
inactive: alvocidib 0.016 | Tubastatin A -0.147 | [1] 0.038 | defactinib 0.017 | [2] -0.026 | encorafenib 0.037 | [3] 0.072 | alisertib -0.039 | [4] 0.008 | gefitinib -0.01

SMIM8 (UniProt Q96KF7)
Sequence of UniProt Q96KF7 (Q96KF7 whole entry, looked up): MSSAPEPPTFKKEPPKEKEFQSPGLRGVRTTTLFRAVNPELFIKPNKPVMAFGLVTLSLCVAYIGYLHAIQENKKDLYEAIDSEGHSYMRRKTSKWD
inactive: alvocidib -0.01 | Tubastatin A 0.034 | [1] -0.041 | defactinib 0.034 | [2] 0.066 | encorafenib 0.028 | [3] 0.078 | alisertib 0.062 | [4] 0.014 | gefitinib -0.015

SLC38A10 (UniProt Q9HBR0)
inactive: alvocidib -0.036 | Tubastatin A 0.074 | [1] -0.015 | defactinib 0.023 | [2] 0.04 | encorafenib 0.037 | [3] -0.06 | alisertib -0.032 | [4] 0.032 | gefitinib -0.046

SNW1 (UniProt Q13573)
inactive: alvocidib 0.023 | Tubastatin A 0.051 | [1] 0.02 | defactinib 0.006 | [2] 0.073 | encorafenib 0.02 | [3] -0.119 | alisertib 0.014 | [4] -0.003 | gefitinib -0.03

STK24 (UniProt B4DR80)
inactive: alvocidib -0.029 | Tubastatin A 0.02 | [1] -0.022 | defactinib 0.11 | [2] -0.008 | encorafenib -0.012 | [3] -0.039 | alisertib -0.037 | [4] 0.078 | gefitinib -0.052

SP1 (UniProt P08047)
inactive: alvocidib -0.017 | Tubastatin A -0.013 | [1] 0.053 | defactinib 0.03 | [2] 0.104 | encorafenib 0.073 | [3] -0.087 | alisertib 0.005 | [4] -0.06 | gefitinib 0.003

SMG1 (UniProt Q96Q15)
inactive: alvocidib 0.022 | Tubastatin A -0.05 | [1] 0.01 | defactinib 0.033 | [2] -0.046 | encorafenib 0.016 | [3] 0 | alisertib -0.02 | [4] -0.013 | gefitinib 0.012

STAU1 (UniProt O95793)
Sequence of UniProt O95793 (O95793 whole entry, looked up): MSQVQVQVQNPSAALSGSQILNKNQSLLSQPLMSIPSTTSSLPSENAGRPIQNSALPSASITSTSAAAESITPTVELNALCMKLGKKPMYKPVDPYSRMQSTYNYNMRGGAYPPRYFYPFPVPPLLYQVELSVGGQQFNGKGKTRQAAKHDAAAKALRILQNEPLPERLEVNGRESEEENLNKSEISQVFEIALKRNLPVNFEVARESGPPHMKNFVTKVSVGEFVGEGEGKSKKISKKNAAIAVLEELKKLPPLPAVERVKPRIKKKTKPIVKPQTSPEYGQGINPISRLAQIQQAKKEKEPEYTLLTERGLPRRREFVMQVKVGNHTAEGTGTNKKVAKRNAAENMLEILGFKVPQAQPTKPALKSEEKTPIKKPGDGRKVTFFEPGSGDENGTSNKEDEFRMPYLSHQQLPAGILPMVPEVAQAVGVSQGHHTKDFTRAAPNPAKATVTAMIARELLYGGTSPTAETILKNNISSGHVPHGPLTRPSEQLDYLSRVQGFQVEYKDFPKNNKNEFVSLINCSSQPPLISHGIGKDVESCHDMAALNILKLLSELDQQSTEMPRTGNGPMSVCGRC
inactive: alvocidib 0.062 | Tubastatin A -0.06 | [1] 0.051 | defactinib 0.027 | [2] -0.04 | encorafenib 0.078 | [3] -0.009 | alisertib 0.072 | [4] -0.007 | gefitinib 0.012

SLC29A2 (UniProt Q14542)
inactive: alvocidib -0.134 | Tubastatin A -0.018 | [1] 0.187 | defactinib -0.011 | [2] -0.042 | encorafenib 0.025 | [3] 0.007 | alisertib -0.031 | [4] 0.008 | gefitinib 0.046

SLC16A1 (UniProt P53985)
inactive: alvocidib -0.133 | Tubastatin A -0.012 | [1] 0.042 | defactinib -0.007 | [2] 0.024 | encorafenib -0.016 | [3] -0.059 | alisertib 0.045 | [4] 0.018 | gefitinib 0.032

SMC2 (UniProt O95347)
Sequence of UniProt O95347 (O95347 whole entry, looked up): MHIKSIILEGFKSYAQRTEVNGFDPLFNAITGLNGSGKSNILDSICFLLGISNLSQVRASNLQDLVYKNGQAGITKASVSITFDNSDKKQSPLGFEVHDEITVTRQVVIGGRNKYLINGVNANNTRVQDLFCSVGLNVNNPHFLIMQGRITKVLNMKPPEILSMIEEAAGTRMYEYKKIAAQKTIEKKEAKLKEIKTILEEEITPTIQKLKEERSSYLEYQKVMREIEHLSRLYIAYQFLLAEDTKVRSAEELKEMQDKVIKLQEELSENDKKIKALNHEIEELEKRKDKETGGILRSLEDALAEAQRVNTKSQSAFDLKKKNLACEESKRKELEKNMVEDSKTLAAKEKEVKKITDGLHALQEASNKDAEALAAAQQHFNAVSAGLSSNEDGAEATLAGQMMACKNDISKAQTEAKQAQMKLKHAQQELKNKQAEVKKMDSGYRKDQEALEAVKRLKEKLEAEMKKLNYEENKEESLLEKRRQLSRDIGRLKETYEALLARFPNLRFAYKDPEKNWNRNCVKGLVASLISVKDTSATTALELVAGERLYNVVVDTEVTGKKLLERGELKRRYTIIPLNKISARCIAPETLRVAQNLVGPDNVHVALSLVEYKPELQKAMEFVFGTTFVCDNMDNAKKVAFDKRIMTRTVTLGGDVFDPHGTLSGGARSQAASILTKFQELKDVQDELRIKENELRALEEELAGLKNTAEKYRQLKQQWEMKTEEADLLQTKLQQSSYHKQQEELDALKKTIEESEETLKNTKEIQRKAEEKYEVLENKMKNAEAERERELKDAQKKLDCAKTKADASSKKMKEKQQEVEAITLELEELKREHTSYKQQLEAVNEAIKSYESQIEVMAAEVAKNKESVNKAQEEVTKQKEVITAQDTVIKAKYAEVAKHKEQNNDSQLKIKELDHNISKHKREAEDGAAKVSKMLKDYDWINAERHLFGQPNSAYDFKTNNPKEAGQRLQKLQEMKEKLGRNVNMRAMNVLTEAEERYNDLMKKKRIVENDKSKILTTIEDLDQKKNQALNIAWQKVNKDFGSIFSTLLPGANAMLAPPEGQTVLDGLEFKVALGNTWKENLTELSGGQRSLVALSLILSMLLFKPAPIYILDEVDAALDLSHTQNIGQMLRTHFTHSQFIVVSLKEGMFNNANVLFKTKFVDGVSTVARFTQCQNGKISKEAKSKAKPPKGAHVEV
inactive: alvocidib 0.039 | Tubastatin A -0.087 | [1] -0.004 | defactinib -0.003 | [2] -0.022 | encorafenib -0.005 | [3] 0.047 | alisertib 0.005 | [4] 0.003 | gefitinib -0.003

STK38 (UniProt Q15208)
inactive: alvocidib 0.014 | Tubastatin A -0.056 | [2] -0.037 | encorafenib -0.033 | [3] 0.056 | alisertib 0.003 | [4] 0.266 | gefitinib 0.005
active: [1] 0.912 | defactinib 0.502

SLC25A38 (UniProt Q96DW6)
inactive: alvocidib -0.062 | Tubastatin A 0.014 | [1] -0.049 | defactinib 0.074 | [2] 0.06 | encorafenib -0.038 | [3] 0.321 | alisertib 0.044 | [4] 0.097 | gefitinib 0.094

SPATA5 (UniProt Q8NB90)
Sequence of UniProt Q8NB90 (Q8NB90 whole entry, looked up): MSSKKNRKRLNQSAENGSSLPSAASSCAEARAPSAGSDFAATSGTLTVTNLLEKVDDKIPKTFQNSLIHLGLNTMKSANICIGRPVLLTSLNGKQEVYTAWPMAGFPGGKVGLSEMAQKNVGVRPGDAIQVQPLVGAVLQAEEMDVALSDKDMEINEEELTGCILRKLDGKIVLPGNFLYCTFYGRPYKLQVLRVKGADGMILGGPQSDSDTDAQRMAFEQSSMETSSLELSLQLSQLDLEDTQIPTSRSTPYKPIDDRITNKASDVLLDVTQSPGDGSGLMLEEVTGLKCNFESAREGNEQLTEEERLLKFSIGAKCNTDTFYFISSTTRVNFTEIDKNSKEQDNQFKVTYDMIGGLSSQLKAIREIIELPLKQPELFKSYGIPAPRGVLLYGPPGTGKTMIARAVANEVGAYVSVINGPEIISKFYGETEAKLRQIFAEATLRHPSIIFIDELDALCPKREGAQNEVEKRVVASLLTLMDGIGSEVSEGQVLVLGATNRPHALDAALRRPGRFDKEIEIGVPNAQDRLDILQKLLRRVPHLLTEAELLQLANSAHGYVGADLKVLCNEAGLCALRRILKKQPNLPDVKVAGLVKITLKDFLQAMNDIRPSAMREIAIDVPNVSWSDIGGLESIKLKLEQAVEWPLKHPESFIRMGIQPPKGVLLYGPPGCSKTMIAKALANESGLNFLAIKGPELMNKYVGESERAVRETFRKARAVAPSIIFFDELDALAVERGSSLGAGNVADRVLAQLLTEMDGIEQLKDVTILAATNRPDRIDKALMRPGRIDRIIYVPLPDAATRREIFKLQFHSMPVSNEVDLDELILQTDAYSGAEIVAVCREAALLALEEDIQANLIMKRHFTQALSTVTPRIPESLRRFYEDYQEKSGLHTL
inactive: alvocidib 0.033 | Tubastatin A -0.101 | [1] 0.007 | defactinib 0.029 | [2] 0.085 | encorafenib 0.04 | [3] 0.008 | alisertib 0.025 | [4] 0.004 | gefitinib -0.024

SLC7A5 (UniProt Q01650)
inactive: alvocidib -0.142 | Tubastatin A 0.012 | [1] -0.047 | defactinib -0.044 | [2] 0.046 | encorafenib -0.001 | [3] -0.084 | alisertib -0.002 | [4] 0.021 | gefitinib 0.006

TAF6L (UniProt Q9Y6J9)
inactive: alvocidib 0.018 | Tubastatin A -0.109 | [1] -0.035 | defactinib 0.001 | [2] -0.116 | encorafenib 0.096 | [3] -0.051 | alisertib 0.006 | [4] 0.006 | gefitinib -0.046

SULT1A1 (UniProt P50225)
inactive: alvocidib 0.031 | Tubastatin A -0.043 | [1] 0.018 | defactinib -0.11 | [2] 0.06 | encorafenib 0.026 | [3] 0.017 | alisertib 0.036 | [4] -0.005 | gefitinib -0.011

SF3B6 (UniProt Q9Y3B4)
Sequence of UniProt Q9Y3B4 (Q9Y3B4 whole entry, looked up): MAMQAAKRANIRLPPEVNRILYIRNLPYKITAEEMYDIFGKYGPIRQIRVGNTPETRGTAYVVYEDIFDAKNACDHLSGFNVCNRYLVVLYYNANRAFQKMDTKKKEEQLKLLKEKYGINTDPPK
inactive: alvocidib 0.05 | Tubastatin A -0.037 | [1] 0.016 | defactinib 0.017 | [2] 0.071 | encorafenib 0.014 | [3] -0.003 | alisertib -0.011 | [4] -0.027 | gefitinib -0.172

SPAG5 (UniProt Q96R06)
inactive: alvocidib -0.019 | Tubastatin A -0.119 | [1] 0.031 | defactinib 0.008 | [2] 0.003 | encorafenib 0.071 | [3] -0.081 | alisertib -0.01 | [4] -0.017 | gefitinib 0.019

SFN (UniProt P31947)
inactive: alvocidib 0.05 | Tubastatin A 0.054 | [1] -0.009 | defactinib 0.052 | [2] -0.017 | encorafenib -0.024 | [3] 0.065 | alisertib 0.076 | [4] 0.008 | gefitinib -0.008

SLC12A6 (UniProt Q9UHW9)
Sequence of UniProt Q9UHW9 (Q9UHW9 whole entry, looked up): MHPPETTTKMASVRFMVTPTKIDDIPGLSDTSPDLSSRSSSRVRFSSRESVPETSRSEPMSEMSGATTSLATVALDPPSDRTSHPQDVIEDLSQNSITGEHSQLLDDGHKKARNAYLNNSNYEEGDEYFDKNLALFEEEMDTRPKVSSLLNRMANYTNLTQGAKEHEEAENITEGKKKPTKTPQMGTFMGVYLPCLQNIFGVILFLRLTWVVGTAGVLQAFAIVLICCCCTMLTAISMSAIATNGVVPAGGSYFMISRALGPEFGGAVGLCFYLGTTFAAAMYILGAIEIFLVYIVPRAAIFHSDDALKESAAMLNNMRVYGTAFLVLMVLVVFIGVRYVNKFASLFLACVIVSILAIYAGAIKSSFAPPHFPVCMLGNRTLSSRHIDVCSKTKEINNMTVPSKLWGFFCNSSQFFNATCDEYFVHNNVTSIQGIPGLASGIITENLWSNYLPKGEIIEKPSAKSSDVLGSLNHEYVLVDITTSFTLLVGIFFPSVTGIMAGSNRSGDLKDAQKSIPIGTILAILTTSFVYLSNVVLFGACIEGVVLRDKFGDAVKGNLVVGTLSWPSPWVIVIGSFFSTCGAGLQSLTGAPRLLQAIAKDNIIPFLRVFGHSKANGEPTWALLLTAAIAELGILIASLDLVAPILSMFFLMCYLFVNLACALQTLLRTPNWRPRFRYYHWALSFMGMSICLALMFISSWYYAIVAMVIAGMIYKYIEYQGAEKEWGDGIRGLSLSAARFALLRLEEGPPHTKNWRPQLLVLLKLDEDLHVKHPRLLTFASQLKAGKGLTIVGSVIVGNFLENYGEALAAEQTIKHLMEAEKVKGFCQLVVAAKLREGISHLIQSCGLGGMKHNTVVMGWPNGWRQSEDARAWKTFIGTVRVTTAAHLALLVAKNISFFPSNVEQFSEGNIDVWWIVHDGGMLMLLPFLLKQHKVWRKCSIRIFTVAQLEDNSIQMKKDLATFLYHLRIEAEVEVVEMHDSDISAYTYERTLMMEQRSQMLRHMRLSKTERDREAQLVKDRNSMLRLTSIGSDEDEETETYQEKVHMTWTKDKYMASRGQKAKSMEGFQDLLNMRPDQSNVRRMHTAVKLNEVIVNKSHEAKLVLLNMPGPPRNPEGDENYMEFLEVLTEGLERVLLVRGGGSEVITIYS
inactive: alvocidib -0.03 | Tubastatin A 0.03 | [1] 0.065 | defactinib 0.006 | [2] -0.038 | encorafenib 0.034 | [3] -0.021 | alisertib -0.006 | [4] 0.004 | gefitinib 0.093

STK39 (UniProt Q9UEW8)
inactive: alvocidib 0.011 | Tubastatin A -0.128 | [1] -0.015 | defactinib 0 | [2] -0.026 | encorafenib -0.021 | [3] 0.164 | alisertib -0.055 | [4] 0.02 | gefitinib 0.028

SRSF2 (UniProt Q01130)
inactive: alvocidib -0.135 | Tubastatin A 0.084 | [1] -0.017 | defactinib -0.018 | [2] -0.005 | encorafenib 0.033 | [3] -0.016 | alisertib -0.004 | [4] 0.016 | gefitinib 0.015
